The source of these data is PubChem BioAssay.

This assay can be described thus: probe aLefty1 binding on compound microarray – biochemical, small-molecule microarray, 635/667 nm fluorescence, primary screen (AID 1153).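 Note: score merges spot fluorescence with signal-to-noise ratio from the scanned slide images.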 Particulars: higher = more signal.
Molecule `C=C(C)c1cc2c(c(CCCCCC)n1)[Si](C(C)C)(C(C)C)OC2` yielded a composite z-score of -0.245. As for `COc1ccc(NC(=O)O[C@H]2[C@H](OC(=O)Nc3ccccc3)[C@H](OC(=O)Nc3ccccc3)[C@@H](OC)O[C@@H]2CO)cc1`, the figure is 0.457; as for `CCCCC(O)C1C=CC2C(=O)N(c3ccccc3)C(=O)C2N1Nc1ccc(C(C)C)cc1` (stereo not given), 0.484. `[N-]=[N+]=NCc1ccccc1C[C@@]1(C(=O)N2CCOCC2)N=C(c2ccc(OCCCO)cc2)O[C@@H]1c1ccccc1` registered a composite z-score of 0.276. In turn, `CC(c1ccccc1)C(O)C1C=CC2C(=O)N(c3ccccc3)C(=O)C2N1Nc1ccc([N+](=O)[O-])cc1` (stereo not given) registered a composite z-score of 0.175. Regarding `COc1ccc(CN(C2=CC[C@@]3(C(N)=O)C(=O)C(Cl)=C(Cl)C(=O)[C@@]3(C#N)C2)S(=O)(=O)c2ccc(Br)cc2)cc1`, the composite z-score is -0.0042. As for `COC(=O)CCCCCCC(=O)Nc1ccc(NC(=O)CCCC[P+](c2ccccc2)(c2ccccc2)c2ccccc2)cc1`, the figure is -0.0601. The molecule `CC(C)N1C(=O)C[C@@](C(=O)NCCCN(C)C)(c2ccc([N+](=O)[O-])cc2)[C@H]1c1ccc(CO)cc1` displayed a composite z-score of 0.0129. `CCOC(=O)C1=CC[C@@H](c2ccc(OCc3ccccc3)c(OC)c2)N(S(=O)(=O)c2ccc(C)cc2)[C@H]1c1ccc(SC)cc1` came in with a composite z-score of 0.524. Then `COC(=O)c1c2oc(c1C(=O)OC)C(=O)N(C)Cc1cn(nn1)C[C@H](Cc1ccccc1)NC(=O)N[C@H](CO)CC2`, with -0.0954.

`O=C1OCC=C[C@H]2OC34C=CCN(Cn5nnc6ccccc65)C(=O)[C@H]3N(CCCO)C(=O)[C@@H]4[C@@H]12` (stereo not given in full) had a composite z-score of 0.0861.

`C[C@@H]1ON(c2ccc(C(=O)OC(C)(C)C)cc2)[C@H](c2ccc(O)cc2)[C@H]1C(=O)N1C(=O)OC[C@H]1Cc1ccccc1` came in with a composite z-score of 0.119. In turn, `COCCOC(=O)N1C(=O)[C@@]2(c3cc(C#CC4=CCCCC4)ccc31)[C@H](C(N)=O)[C@H]1C(=O)O[C@H](c3ccccc3)[C@H](c3ccccc3)N1[C@@H]2c1ccccc1OCCO` showed a composite z-score of 0.199.

As to `COC(=O)[C@@]1(Cc2ccc(OC)cc2)[C@@H]2C(=CC(=O)[C@H]2CC(=O)C(=O)N(C)C)CN1C(=O)c1ccccc1`, the composite z-score worked out at 0.485. `C=CC1c2cc(O)c(OC)cc2CCN1Cc1cc2c(cc1Br)OCO2` (stereo not given) had a composite z-score of 0.274. As to `C=CCC(OC(C)=O)[C@@H]1[C@@H](N(Cc2cc3ccccc3o2)C(=O)c2ccc(C)cc2)c2cc(OCCCO)ccc2N1C(=O)Cc1ccc(OC)cc1` (stereo not given in full), the composite z-score stood at 0.25. `COc1cc(OC)c(C(O)C2C=CC3C(=O)N(c4ccccc4)C(=O)C3N2Nc2ccccc2)cc1Br` (stereo not given) had a composite z-score of 0.0834. Consider `Cc1ccc(S[C@]2(C(=O)NCC(F)(F)F)CC(=O)N(Cc3ccccc3)[C@@H]2c2ccc(CO)cc2I)cc1`, for which the composite z-score came out at 0.0355. `COC(=O)c1ccc([C@H](NC(=O)c2ccco2)[C@]2(C)C[C@H]2C2CCCCC2)cc1`: the composite z-score amounted to 0.527. Consider `NC(N)=NCCCn1cc(CNC(=O)[C@@H](N)Cc2ccccc2)nn1`, for which the composite z-score was -0.0171. For `COC(=O)c1nc2oc1CC[C@@H](CO)NC(=O)N(C)Cc1cnnn1C[C@H](Cc1ccccc1)NC2=O`, the composite z-score is -0.101. Then `COCCOC(=O)N1C(=O)[C@@]2(c3cc(C#CC4=CCCCC4)ccc31)[C@H](c1ccc(OCCO)cc1)N1[C@H](c3ccccc3)[C@H](c3ccccc3)OC(=O)[C@H]1[C@@H]2C(=O)N1CCN(c2ncccn2)CC1`, with 0.121; and `CC(C)(C)OC(=O)CC[C@]1(C(=O)NCC(O)CO)N=C(c2ccc(OCCCO)cc2)O[C@H]1c1ccccc1` (stereo not given in full), with 0.125; and `O=C1O[C@H](c2ccccc2)[C@H](c2ccccc2)N2[C@H]1[C@@H](C(=O)Nc1nc3ccccc3s1)[C@]1(C(=O)Nc3ccccc31)[C@H]2c1ccc(OCCO)cc1`, with -0.0099. The molecule `C=CC[C@]1(C(=O)NCCN2CCOCC2)N=C(c2ccc(OCCCO)cc2)O[C@H]1c1ccccc1CN=[N+]=[N-]` showed a composite z-score of -0.264. The molecule `COCCCNC(=O)[C@@]1(Cc2ccccc2CN=[N+]=[N-])N=C(c2ccc(OCCCO)cc2)O[C@H]1c1ccccc1` came in with a composite z-score of 0.197. As for `CN(C)C(=O)[C@@]1(CCS(=O)(=O)c2ccccc2)N=C(c2ccc(OCCCO)cc2)O[C@H]1c1ccccc1`, the figure is 0.142; as for `CCOC(=O)C1CCCCN1` (stereo not given), 1.08; as for `C=C(/C(=C/C[C@H](OC(=O)c1ccncc1)c1ccc(CO)o1)c1cc(C(=O)OC)ccc1OC)C(C)C`, 0.0187.

The molecule `COC(=O)[C@@]1(Cc2ccccc2)[C@H]2c3cc(C(=O)N(C)C)n(CCN4CNCC4=O)c3C[C@H]2CN1C(=O)c1ccccc1` had a composite z-score of 0.673. As for `O=C1O[C@H](c2ccccc2)[C@H](c2ccccc2)N2[C@H]1[C@@H](C(=O)Nc1nc3ccccc3s1)[C@]1(C(=O)Nc3ccc(C#CC4(O)CCCCCC4)cc31)[C@H]2c1ccccc1OCCO`, the figure is 0.966.

For the molecule `CCOC(=O)C[C@H]1[C@H](OC(=O)c2ccccc2-c2ccccc2)[C@@H](NC(=O)C2CCCCC2)c2cc(OCCCO)ccc2N1C(=O)Cc1ccc(OC)cc1`, the composite z-score was -0.0547. Turning to `CN(C)CCCNC(=O)[C@@]1(C)c2ccccc2C(=O)N(Cc2ccccc2)[C@H]1c1ccc(CO)cc1`, the composite z-score was -0.146.

The molecule `NC(=O)N1C(=O)C2C(C1=O)C1C=C(CCCO)C2C(c2cccs2)N1Cc1cccc(OC(F)(F)F)c1` (stereo not given) showed a composite z-score of 0.135.

On to `COc1ccc(NC(=O)O[C@H]2[C@H](OC(=O)Nc3ccccc3)[C@@H](OC(=O)Nc3ccccc3)[C@@H](OC)O[C@@H]2CO)cc1`, for which the composite z-score came out at 0.113.
